Our source for the outcome and AC50 values is PubChem BioAssay (EPA / NIEHS).

The structures appear in SMILES notation. Calls of active or inactive are those of the source. Rule for the calls: active = hit-call score of the fitted dose curve at least 0.9, where 1 is the maximum; inactive = score below 0.9.

A short description of the assay: ATG_SREBP_CIS: Attagene CIS-FACTORIAL HepG2 Assay for human Sterol Regulatory Element Binding (SREBP) (AID 2282962). The settings on record: HepG2 Attagene cis-factorial SREBP reporter, mRNA; actives raise or lower the signal. Here is the method: ATG_CIS is a cell-based, multiplexed-readout assay that uses HepG2, a human liver cell line, with measurements taken at 24 hours after chemical dosing in a 24-well plate.ATG_SREBP_CIS is one of 52 assay component(s) measured or calculated from the ATG_CIS assay. It is designed to make measurements of mRNA induction, a form of inducible reporter, as detected with fluorescence intensity signals by Reverse transcription polymerase chain reaction (RT-PCR) and Capillary electrophoresis technology.Data from the assay component ATG_SREBP_CIS was analyzed into 1 assay endpoint. This assay endpoint, ATG_SREBP_CIS, was analyzed with bidirectional fitting relative to DMSO as the negative control and baseline of activity. Using a type of inducible reporter, measures of mRNA for gain or loss-of-signal activity can be used to understand the reporter gene at the transcription factor-level as they relate to the gene SREBF1. Furthermore, this assay endpoint can be referred to as a primary readout, because this assay has produced multiple assay endpoints where this one serves a reporter gene function. To generalize the intended target to other relatable targets, this assay endpoint is annotated to the dna binding intended target family, where the subfamily is basic helix-loop-helix leucine zipper.
Human liver HepG2 cells are transiently transfected with multiple reporter transcription units (MRTUs) in 6-well plates using FuGene 6 reagent (Roche; 3 ml FuGene/1 mg DNA). The MRTU constructs are regulated by a cis-regulating element (promoter). […] A major difference between the CIS and TRANS system is that in CIS activities of endogenous TFs are measured, whereas the TRANS assay evaluates changes in activities of exogenous, chimeric NR-Gal4 proteins. […] At the end of 24 hour incubation, total RNA was isolated using TriZol reagent (Invitrogen). The isolated RNA is then reverse-transcribed using oligo(dT) primer and Mo-MLV reverse transcriptase (Invitrogen) with DNAse I (Ambion) treatment for 30 min. The one-tenth of the produced cDNA was amplified by PCR using Taq DNA polymerase (Invitrogen) and two reporter sequence-specific primers. The PCR products were fluorescently labeled by primer extension with 6-arboxyfluorescein (6-FAM) 5'-labeled reporter sequence-specific primer (2 min at 95 C, 20 s at 68 C and 10 min at 72 C) and these products were digested with 5U of HpaI (New England Biolabs) for 2h at 37 C. The fragments were purified using Qiaquick PCR columns (Qiagen), analyzed on an ABI 3130xL genetic analyzer (Applied Biosystems) with peak positions identified by using a set of X-rhodamine (ROX)-labeled MapMarker1000 molecular weight standards (BioVentures). The raw capillary electrophoresis data was processed using Attagraph software (Attagene).
As to `O=C(CC(C(=O)OC1CCCCC1)S(=O)(=O)O)OC1CCCCC1` (stereo not given), the molecule was classed as inactive.
Take `CN(C)CCCN1c2ccccc2CCc2ccc(Cl)cc21`: the AC50 is 15.8 µM (active).
In the case of `CC/C=C\CCO`, the outcome was inactive.
Regarding `CC1=CCCC(C)(C)C12CCC(C)O2` (stereo not given), the molecule was called inactive.
Turning to `Cc1ccccc1S(=O)(=O)O`, the molecule was called inactive.
With `[O-][n+]1ccc(Cl)cc1`, the outcome was inactive.
For the molecule `C=CCOC(=O)C(=C)C`, the molecule was called inactive.
Consider `C[C@H]1C[C@H]2[C@@H]3CCC4=CC(=O)C=C[C@]4(C)[C@@]3(F)[C@@H](O)C[C@]2(C)[C@@]1(O)C(=O)CO`, for which the molecule was called inactive.
Take `O=C(OCc1ccccc1)c1ccccc1`: the molecule was called inactive.
For the molecule `CCCCn1cc[n+](C)c1`, the molecule was called inactive.
As for `O=C(C1CCCCC1)N1CC(=O)N2CCc3ccccc3C2C1` (stereo not given), the call was inactive.
Still for that read-out and setting: the result for `NC(=O)c1ccc([N+](=O)[O-])cc1Cl` reads “inactive”; that for `O=C1CCCCCCCCCCCCCC1`, “inactive”; that for `CCOc1ccc2c(c1)C(C)CC(C)(C)N2` (stereo not given), “inactive”.
Turning to `C=CC(C)(CCC=C(C)C)OC(=O)c1ccccc1` (stereo not given), the result was inactive.
Consider `C[Si](C)(C)O[Si](C)(C)O[Si](C)(C)C`, for which the outcome was inactive.
On the same count and under the same terms, next, `CC/C=C\CC1=C(C)CCC1=O`: “inactive”; `CC1=NN(c2cc(Cl)c(S(=O)(=O)O)cc2Cl)C(=O)C1N=Nc1ccc(S(=O)(=O)O)cc1` (stereo not given): “inactive”; `NC(=O)c1ccc(N)cc1`: “inactive”.
For the molecule `CC(=O)CCc1ccccc1`, the call was inactive.
Same read-out and setting: the result for `CCCC(=O)OC/C=C(\C)CCC=C(C)C` reads “inactive”; that for `O=[N+]([O-])c1ccccc1C(F)(F)F`, “inactive”.
`Cc1cc2nc3c(=O)[nH]c(=O)nc-3n(C[C@H](O)[C@H](O)[C@H](O)CO)c2cc1C`: the molecule was classed as inactive.
In the case of `Clc1ccc(Sc2cc(Cl)c(Cl)cc2Cl)cc1`, the call was inactive.
With `CCCCCC1CCCC(=O)O1` (stereo not given), the molecule was classed as inactive.
Same read-out and setting: next, `COC(=O)[C@]1(C)CCC[C@@]2(C)[C@H]1CC=C1C=C(C(C)C)CC[C@@H]12`: “inactive”; `CN(C)N=Nc1ccccc1`: “inactive”.
Turning to `CCCCNC(N)=O`, the molecule was classed as inactive.
`CC(=O)OC(C)(C)Cc1ccccc1`: the molecule was classed as inactive.
Consider `CC(C)CC(=O)O`, for which the molecule was called inactive.
`CCC(=O)OCc1ccc(OC)cc1`: the outcome was inactive.
Take `C=C1CC[C@H]2C[C@@H]1C2(C)C`: the outcome was inactive.
In the case of `C=CN1CCCCCC1=O`, the molecule was called inactive.
In the case of `CCC(C)=NO`, the outcome was inactive.
Take `COCCCN`: the molecule was classed as inactive.
Consider `CC(=O)Nc1c(I)c(NC(C)=O)c(I)c(C(=O)O)c1I`, for which the molecule was classed as inactive.
On to `OCCc1ccccn1`, for which the call was inactive.
Turning to `CCCC[N+]1(C)CCCC1`, the outcome was inactive.
As for `COc1cccc(OC)c1C(=O)O`, the call was inactive.
For the molecule `Oc1ccc(Cl)cc1C1CCCC1`, the AC50 was 25.6 µM (active).

A word on the AC50: it is the midpoint of the concentration-response curve, whichever way the signal moves.
